PubChem BioAssay (NCATS)
Where “and” joins values, the source holds several entries; their conditions need not be identical. Equal values may be shown once. Results filed as inconclusive are left out. Unmarked numbers belong to inactive results. Calls of active or inactive are those of the source. Calls follow the shape of the dose curve; as a rule, active = well fitted inhibition curve with a large enough effect; inconclusive = small, poorly fitted or top-dose-only effect; inactive = no such curve, though single readings can be large or run the other way.

assay: Confirmatory qHTS for small molecule stabilizers of the endoplasmic reticulum resident proteome: Secreted ER Calcium Modulated Protein (SERCaMP) assay (AID 1508628); conditions: SERCaMP secreted luciferase ER calcium/proteostasis reporter; series mostly up to 76.3 µM; activity change, negative = decrease: at the top concentration; also: nearly all actives have a fitted effect of over 40% in size
From the text: Assay Provider: Brandon K. Harvey Ph.D.
National Institute on Drug Abuse, National Institutes of Health, Baltimore, MD
Endoplasmic reticulum (ER) dysregulation is associated with human pathologies including neurodegenerative, cardiovascular, muscular, and diabetic conditions. Maintenance of ER calcium is critical for functions of the ER and its depletion can lead to loss of ER resident proteins, in a process termed exodosis. Therapeutic compounds capable of attenuating the redistribution of ER proteins under pathological conditions may slow or stop disease progression. To identify such compounds, we performed a quantitative high-throughput screen (qHTS) using the SERCaMP assay, which monitors secretion of ER resident proteins triggered by calcium depletion.
SERCaMP was initially developed as a reporter of ER calcium homeostasis using a Gaussia luciferase with a modified signal peptide and carboxy-terminus (GLuc-SERCaMP), modifications that confer secretion of the reporter in response to ER calcium depletion (Henderson et al., 2014). The assay was used to screen 9,501 compounds, including a collection of drugs approved by the FDA (US), EMA (EU), NHI (Japan), and HC (Canada) regulatory agencies (Huang et al., 2011). Since the SERCaMP reporter reflects the exodosis phenomenon (Trychta et al., 2018a), compounds identified in the screen have the potential to prevent exodosis by different mechanisms such as stabilizing ER calcium or augmenting ERS retrieval.
1. Henderson, M.J., Wires, E.S., Trychta, K.A., Richie, C.T., and Harvey, B.K. (2014). SERCaMP: a carboxy-terminal protein modification that enables monitoring of ER calcium homeostasis. Mol Biol Cell 25, 2828-2839.
2. Huang, R., Southall, N., Wang, Y., Yasgar, A., Shinn, P., Jadhav, A., Nguyen, D.T., and Austin, C.P. (2011). The NCGC pharmaceutical collection: a comprehensive resource of clinically approved drugs enabling repurposing and chemical genomics. Sci Transl Med 3, 80ps16.
3. Trychta, K.A., Back, S., Henderson, M.J., and Harvey, B.K. (2018a). KDEL Receptors Are Differentially Regulated to Maintain the ER Proteome under Calcium Deficiency. Cell Rep 25, 1829-1840 e1826.
SEQUENCE No. (1, 2, 3, etc.); […] (e.g., Cells, Incubation, Reagent, etc.); VALUE and DESCRIPTION.
1; Reagent; 5 uL; 1000 SH-SY5Y cells per wells
3; Compound; 23 nL; Control inhibitor / compound library
5; Reagent; 100 nM; Thapsigargin
7; Reagent; 1 uL; 0.5x coelenterazine
8; Detection; Luminescence; ViewLux imaging system
NOTES (numbers refer to sequence above)
1; SH-SY5Y human neuroblastoma cells stably expressing GLuc-SERCaMP (SH-SY5Y-GLuc-ASARTDL) cells were seeded in 1,536 well white tissue culture treated plates (Corning, Cat# 7464) in DMEM-high glucose-sodium pyruvate (ThermoFisher Scientific, Cat #10569) supplemented with 10% bovine growth serum (Hyclone), 10 U/ml penicillin (Gibco), 10 ug/ml streptomycin (Gibco), and 20 mM HEPES.
2; Assay plates were incubated for 5 hour at 37C in a humidified incubator containing 5% CO2.
3; qHTS libraries (23 nl, final concentrations of 1.53 uM, 7.67 uM, 38.3 uM) or controls (neutral control: DMSO, positive control: dantrolene) were added using a Kalypsis pin-tool Robotic System equipped with 1536 pinheads.
4; Cells were then incubated for 16 hours at 37C, 5% CO2.
5; Thapsigargin was added at 100 nM to deplete ER calcium stores.
6; Cells were incubated for 4 hour (37 °C, 5% CO2)
7; Gaussia luciferase in the medium was measured by adding 1 ul of 0.5x coelenterazine (final concentration 0.07x) prepared in Gaussia Luciferase Glow Assay Buffer (Pierce), without addition of the Cell Lysis Buffer Reagent.
8; Luminescence was measured using a ViewLux […] CCD imaging system (Perkin Elmer) equipped with clear filters. […] The same controls were also used for the calculation of the Z' factor, a measure of assay quality control, as previously described (Zhang et al., 1999). […]
% is scaled to controls: 0 for no effect and ±100 for the full control effect; potency is read from the fitted curve at half-maximal effect.

Row | Compound | Potency | activity change, negative = decrease
1 | CC(C)(c1ccc(O)cc1)c1ccc(O)cc1 | 89.1 µM (active) and 44.7 µM (active) and 50.1 µM (active) | 
2 | COc1cccc2c1[C@@H]1CN(CCCCn3c(=O)[nH]c4c(sc5ncc(-c6ccccc6)nc54)c3=O)C[C@@H]1CO2 |  | -12.2%
3 | O=C(NO)c1ccccc1 |  | 19.5% [at 156 µM]
4 | Fc1ccc(C(c2ccc(F)cc2)N2CCNCC2)cc1 |  | 112%
5 | CN1CCC(Nc2ncc3ncnc(Nc4ccc(F)c(Cl)c4)c3n2)CC1 |  | 112%
6 | C[C@H]1C[C@H](O)c2ccsc2S1(=O)=O |  | -17.8%
7 | N[C@@H](Cc1cc(I)c(O)c(I)c1)C(=O)O |  | -21.4%
8 | CC(C(O)c1ccccc1)N(C)CCOC(c1ccccc1)c1ccccc1 (stereo not drawn) | 31.6 µM (active) | 
9 | CN1CCC(N(Cc2cccs2)c2ccccc2)CC1 | 31.6 µM (active) | 
10 | COC(=O)[C@H]1[C@H]2C[C@@H]3c4[nH]c5cc(OC)ccc5c4CCN3C[C@H]2C[C@@H](OC(=O)/C=C/c2ccc(O)c(OC)c2)[C@@H]1OC | 20 µM (active) | 
11 | CCOc1ncc(F)c(=O)[nH]1 |  | -3.57%
12 | CC(C)C[C@@H]1[C@H](c2ccccc2)OC(=O)N1CCCN1CCCCCC1 | 31.6 µM (active) | 
13 | Nc1cccc2c(N)cccc12 |  | 1.37% [at 156 µM]
14 | Cc1nc2n(c(=O)c1CCN1CCC(C(=O)c3ccc(F)cc3)CC1)CCS2 |  | -14.3%
15 | CCC(=O)O[C@H]1[C@H](O[C@@H]2[C@@H](C)[C@H](O[C@H]3C[C@@](C)(OC)[C@@H](O)[C@H](C)O3)[C@@H](C)C(=O)O[C@H](CC)[C@@](C)(O)[C@H](O)[C@@H](C)C(=O)[C@H](C)C[C@@]2(C)O)O[C@H](C)C[C@@H]1N(C)C | 20 µM (active) | 
16 | COC(=O)c1c(Cl)c(Cl)c(C(=O)OC)c(Cl)c1Cl |  | 11.7% [at 156 µM]
17 | Clc1ccc2c(c1)N=C(N1CCNCC1)c1ccccc1N2 | 14.1 µM (active) and 10 µM (active) | 
18 | O=C1NC(c2cccc([N+](=O)[O-])c2)=CCN1c1ccccc1O | 3.16 µM (active) | 
19 | Cc1onc(-c2ccccc2)c1C(=O)Cl |  | -4.38%
20 | CCCC(=O)Nc1ccc(O)c(C(C)=O)c1 |  | 36.5%
21 | CN1CCCN(C(c2ccccc2)c2ccc(Cl)cc2)CC1 (stereo not drawn) |  | 182%
22 | O=C1CC(c2ccc(Cl)cc2)CC(=O)N1 |  | -8.25%
23 | O=C(O)Cn1cnnn1 |  | -4.75%
